Measured values taken from PubChem BioAssay (EPA / NIEHS).
Records with an inconclusive call do not appear. Calls of active or inactive are those of the source. Rule for the calls, unless noted: active = hit-call score of the fitted dose curve at least 0.9, where 1 is the maximum; inactive = score below 0.9.

Experiments:
[1] = BSK_3C_VCAM1: BioMAP Diversity Plus: 3C Assay for Vascular cell adhesion molecule 1 (VCAM1) Biomarker Activity (AID 2282999); conditions: BioMAP 3C HUVEC, VCAM1 ELISA, cytokine-stimulated; actives raise or lower the signal
How it was run: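 Human umbilical vein endothelial cells (3C system), biomarker read by ELISA 24 h after dosing; bidirectional fit against DMSO baseline. Cytotoxicity tracked by SRB total-protein staining in parallel cultures at biomarker time.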

[2] = BSK_4H_Eotaxin3: BioMAP Diversity Plus: 4H Assay for Eotaxin 3 Biomarker Activity (AID 2283000); conditions: primary human endothelial cells (HUVEC); actives raise or lower the signal
How it was run: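 Eotaxin-3 (CCL26) levels were measured by ELISA in HUVEC primary cultures 24 h post-dosing. Gain or loss of signal was fitted in both directions, with DMSO serving as baseline and negative control.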

[3] = target: human Peroxisome Proliferator-activated Receptor delta (PPARd), PPARD (gene 5467) (UniProt Q03181); test: ATG_PPARd_TRANS: Attagene TRANS-FACTORIAL HepG2 Assay for human Peroxisome Proliferator-activated Receptor delta (PPARd) (AID 2283002; active = hit-call score of the fitted dose curve at least 0.9, where 1 is the maximum)
How it was run: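 HepG2 cells transiently transfected with GAL4-UAS multiplexed reporter units driven by exogenous chimeric NR-GAL4 proteins; 24 h compound exposure. Reporter mRNA measured by RT-PCR, 6-FAM primer extension, HpaI digestion and capillary electrophoresis; gain of signal fitted relative to DMSO.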

[4] = read-out: Intercellular Adhesion Molecule 1 (ICAM1), ICAM1 (gene 3383); test: BSK_3C_ICAM1: BioMAP Diversity Plus: 3C Assay for Intercellular Adhesion Molecule 1 (ICAM1) Biomarker Activity (AID 2283003); conditions: primary human endothelial cells (HUVEC); actives raise or lower the signal
How it was run: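 HUVEC primary cells stimulated under 3C conditions; ICAM1 measured by ELISA 24 h after compound dosing. Curves fitted bidirectionally against the DMSO baseline. Overt cytotoxicity checked by SRB staining of parallel cultures.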

[5] = target: Retinoic acid receptor alpha (Homo sapiens) (UniProt P10276); test: ATG_RARa_TRANS: Attagene TRANS-FACTORIAL HepG2 Assay for human Retinoic Acid Receptor alpha (RARa) (AID 2283005; active = hit-call score of the fitted dose curve at least 0.9, where 1 is the maximum;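 for AC50: potency for increased reporter signal meaning RARa activation over DMSO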)
How it was run: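 HepG2 transiently transfected with multiplex GAL4-UAS reporter units including a human RARa–GAL4 chimera; 24 h compound exposure. Reporter mRNA quantified by RT-PCR, 6-FAM labeling and capillary electrophoresis; gain of signal versus DMSO.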

[6] = BSK_3C_Proliferation: Cell Proliferation Assessment in the BioMAP Diversity Plus: 3C Assay (AID 2283006); conditions: primary human endothelial cells (HUVEC);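 for AC50: potency may reflect either rise or fall in cell number versus DMSO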
How it was run: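 Subconfluent HUVEC (3C system) cultured with chemical; relative cell number read at 48 h by sulforhodamine B total-protein staining (0.1% SRB after 10% TCA fixation, 560 nm). Bidirectional fit relative to DMSO.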

[7] = target: human Retinoic Acid Receptor gamma (RARg), RARG (gene 5916) (UniProt P13631); test: ATG_RARg_TRANS: Attagene TRANS-FACTORIAL HepG2 Assay for human Retinoic Acid Receptor gamma (RARg) (AID 2283009; active = hit-call score of the fitted dose curve at least 0.9, where 1 is the maximum;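 for AC50: AC50 is for reporter induction above DMSO meaning RARg activation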)
How it was run: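 HepG2 transiently transfected with GAL4-UAS reporter units and chimeric NR-Gal4 constructs; 24 h compound exposure. Reporter mRNA quantified by RT-PCR, FAM labeling, HpaI digestion and capillary electrophoresis; gain-of-signal versus DMSO.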

[8] = read-out: E-selectin (Homo sapiens) (UniProt P16581); test: BSK_3C_Eselectin: BioMAP Diversity Plus: 3C Assay for Eselectin Biomarker Activity (AID 2283015); conditions: primary human endothelial cells (HUVEC); actives raise or lower the signal;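 note: cell surface E-selectin protein quantified by ELISA 24 h after dosing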
How it was run: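 Primary human umbilical vein endothelial cells (3C system), read 24 h after compound addition; E-selectin measured by ELISA. Bidirectional curve fitting against DMSO baseline; cytotoxicity by parallel SRB total-protein staining.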

[9] = read-out: Interleukin-1 alpha (IL1a), IL1A (gene 3552); test: BSK_BE3C_IL1a: BioMAP Diversity Plus: BE3C Assay for Interleukin-1 alpha (IL1a) Biomarker Activity (AID 2283016); conditions: primary human bronchial epithelial cells; actives raise or lower the signal
How it was run: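 Human primary bronchial epithelial cells, 24 h chemical exposure; IL-1a quantified by ELISA, fitted bidirectionally against DMSO. Cytotoxicity assessed in parallel by SRB total-protein staining at the time of measurement.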

[10] = read-out: Monocyte Chemoattractant Protein-1 (MCP1), CCL2 (gene 6347); test: BSK_3C_MCP1: BioMAP Diversity Plus: 3C Assay for Monocyte Chemoattractant Protein-1 (MCP1) Biomarker Activity (AID 2283017); conditions: primary human endothelial cells (HUVEC); actives raise or lower the signal
How it was run: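 Human umbilical vein endothelial cells (3C system) exposed to chemicals for 24 h; MCP-1 quantified by ELISA against the DMSO baseline with bidirectional fitting, and parallel SRB staining used to assess cytotoxicity.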

[11] = read-out: Monocyte Chemoattractant Protein-1 (MCP1), CCL2 (gene 6347); test: BSK_4H_MCP1: BioMAP Diversity Plus: 4H Assay for Monocyte Chemoattractant Protein-1 (MCP1) Biomarker Activity (AID 2283018); conditions: primary human endothelial cells (HUVEC); actives raise or lower the signal
How it was run: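 Human umbilical vein endothelial cells (4H system) exposed to chemicals for 24 h in 96-well format. MCP-1 measured by ELISA; bidirectional fitting against DMSO, with SRB total-protein staining in parallel cultures for cytotoxicity.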

[12] = target: human Retinoic Acid Receptor beta (RARb), RARB (gene 5915) (UniProt P10826); test: ATG_RARb_TRANS: Attagene TRANS-FACTORIAL HepG2 Assay for human Retinoic Acid Receptor beta (AID 2283004; active = hit-call score of the fitted dose curve at least 0.9, where 1 is the maximum)
How it was run: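 HepG2 cells were transiently transfected with GAL4-UAS reporter units that report activity of exogenous chimeric NR-Gal4 proteins, then exposed to compound for 24 h. Reporter mRNA was quantified by RT-PCR with capillary electrophoresis fluorescence, as gain of signal over DMSO.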

[13] = target: Peroxisome proliferator-activated receptor gamma (Homo sapiens) (UniProt P37231); test: ATG_PPARg_TRANS: Attagene TRANS-FACTORIAL HepG2 Assay for human Peroxisome Proliferator-activated Receptor-gamma (PPARg) (AID 2283007; active = hit-call score of the fitted dose curve at least 0.9, where 1 is the maximum)
How it was run: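 Twenty-four hours after chemical dosing of transiently transfected HepG2 cells, isolated RNA was converted to cDNA, reporter sequences amplified and 6-FAM-labelled, then HpaI-digested and analysed by capillary electrophoresis. Signal increase against DMSO was fitted.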

[14] = target: Nuclear receptor subfamily 1 group I member 2 (Homo sapiens) (UniProt O75469); test: ATG_PXR_TRANS: Attagene TRANS-FACTORIAL HepG2 Assay for human Pregnane X Receptor (PXR) (AID 2283008; active = hit-call score of the fitted dose curve at least 0.9, where 1 is the maximum)
How it was run: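 Measures mRNA induction of a GAL4-UAS-driven reporter in human HepG2 cells transiently expressing PXR fused to Gal4, following 24 h treatment. DMSO served as negative control and baseline.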

[15] = target: human RAR-related Orphan Receptor beta (RORb), RORB (gene 6096) (UniProt Q92753); test: ATG_RORb_TRANS: Attagene TRANS-FACTORIAL HepG2 Assay for human RAR-related Orphan Receptor beta (RORb) (AID 2283010; active = hit-call score of the fitted dose curve at least 0.9, where 1 is the maximum)
How it was run: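 HepG2 cells transiently transfected with GAL4-UAS reporter units expressing chimeric NR-Gal4 protein; reporter mRNA measured 24 h after dosing by RT-PCR, 6-FAM labelling and capillary electrophoresis. Gain-of-signal fitted relative to DMSO baseline.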

[16] = target: human Retinoid X Receptor beta (RXRb), RXRB (gene 6257) (UniProt P28702); test: ATG_RXRb_TRANS: Attagene TRANS-FACTORIAL HepG2 Assay for human Retinoid X Receptor beta (RXRb) (AID 2283013; active = hit-call score of the fitted dose curve at least 0.9, where 1 is the maximum)
How it was run: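 HepG2 cells were transiently transfected with multiplexed GAL4-UAS reporters and a chimeric RXRb-Gal4 construct, then exposed for 24 h. Reporter mRNA was quantified by RT-PCR, FAM labeling, HpaI digestion and capillary electrophoresis; gain of signal was scored against DMSO.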

[17] = target: Retinoic acid receptor RXR-alpha (Homo sapiens) (UniProt P19793); test: ATG_RXRa_TRANS: Attagene TRANS-FACTORIAL HepG2 Assay for human Retinoid X Receptor alpha (RXRa) (AID 2283012; active = hit-call score of the fitted dose curve at least 0.9, where 1 is the maximum)
How it was run: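 HepG2 cells transiently transfected with GAL4-UAS reporter units and chimeric RXRa-Gal4 protein, treated 24 h. Reporter mRNA measured by RT-PCR, fluorescent labelling, HpaI digestion and capillary electrophoresis. Induction fitted against DMSO.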

[18] = target: human RAR-related Orphan Receptor gamma (RORg), RORC (gene 6097) (UniProt P51449); test: ATG_RORg_TRANS: Attagene TRANS-FACTORIAL HepG2 Assay for human RAR-related Orphan Receptor gamma (RORg) (AID 2283011; active = hit-call score of the fitted dose curve at least 0.9, where 1 is the maximum)
How it was run: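 HepG2 cells transiently transfected with GAL4-UAS reporter units and chimeric RORg-Gal4 construct; after 24 h chemical exposure, reporter mRNA measured by RT-PCR with fluorescent capillary electrophoresis, gain of signal fitted against DMSO.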

[19] = target: human Thyroid Receptor alpha (THRa1), THRA (gene 7067) (UniProt P10827); test: ATG_THRa1_TRANS: Attagene TRANS-FACTORIAL HepG2 Assay for human Thyroid Receptor alpha (THRa1) (AID 2283014; active = hit-call score of the fitted dose curve at least 0.9, where 1 is the maximum)
How it was run: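 HepG2 cells transiently transfected with chimeric NR-Gal4 and GAL4-UAS reporter units, dosed 24 h. Reporter mRNA quantified by RT-PCR, fluorescent labeling, HpaI digestion and capillary electrophoresis; gain-of-signal fit versus DMSO.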

Measured: AC50

Chain of E-selectin (Homo sapiens) (P16581 whole entry, looked up): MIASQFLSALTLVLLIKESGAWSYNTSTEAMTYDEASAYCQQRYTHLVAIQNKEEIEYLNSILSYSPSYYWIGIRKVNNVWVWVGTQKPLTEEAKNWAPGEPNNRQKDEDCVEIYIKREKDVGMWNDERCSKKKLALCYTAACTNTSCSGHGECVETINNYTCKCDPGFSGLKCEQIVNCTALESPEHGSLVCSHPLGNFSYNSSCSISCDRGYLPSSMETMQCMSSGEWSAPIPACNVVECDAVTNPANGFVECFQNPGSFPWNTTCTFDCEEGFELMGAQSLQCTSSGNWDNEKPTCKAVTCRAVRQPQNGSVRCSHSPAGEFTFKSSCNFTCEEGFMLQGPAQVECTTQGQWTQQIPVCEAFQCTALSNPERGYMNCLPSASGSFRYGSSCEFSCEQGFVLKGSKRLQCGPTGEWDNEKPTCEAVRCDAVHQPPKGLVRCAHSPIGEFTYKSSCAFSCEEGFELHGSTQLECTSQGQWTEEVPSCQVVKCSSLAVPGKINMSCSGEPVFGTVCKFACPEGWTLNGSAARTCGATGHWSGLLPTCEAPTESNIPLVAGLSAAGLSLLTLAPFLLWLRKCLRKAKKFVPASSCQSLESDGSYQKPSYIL
Chain of human Retinoid X Receptor beta (RXRb), RXRB (gene 6257) (P28702 whole entry, looked up, the tested form may be a part): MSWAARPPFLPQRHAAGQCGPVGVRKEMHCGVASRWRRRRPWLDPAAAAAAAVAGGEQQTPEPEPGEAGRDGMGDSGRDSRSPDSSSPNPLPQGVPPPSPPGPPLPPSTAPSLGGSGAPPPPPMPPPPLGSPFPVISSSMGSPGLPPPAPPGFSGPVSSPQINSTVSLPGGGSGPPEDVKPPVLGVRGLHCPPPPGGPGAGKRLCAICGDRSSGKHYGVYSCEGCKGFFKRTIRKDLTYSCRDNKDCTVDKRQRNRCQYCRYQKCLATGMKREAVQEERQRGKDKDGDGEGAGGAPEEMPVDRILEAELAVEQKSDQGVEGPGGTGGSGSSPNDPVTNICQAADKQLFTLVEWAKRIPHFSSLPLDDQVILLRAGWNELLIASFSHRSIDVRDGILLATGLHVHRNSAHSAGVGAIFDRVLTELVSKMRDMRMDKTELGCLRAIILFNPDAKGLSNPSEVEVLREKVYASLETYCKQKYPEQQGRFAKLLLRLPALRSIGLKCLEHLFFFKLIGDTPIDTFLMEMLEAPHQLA
Chain of human RAR-related Orphan Receptor gamma (RORg), RORC (gene 6097) (P51449 whole entry, looked up, the tested form may be a part): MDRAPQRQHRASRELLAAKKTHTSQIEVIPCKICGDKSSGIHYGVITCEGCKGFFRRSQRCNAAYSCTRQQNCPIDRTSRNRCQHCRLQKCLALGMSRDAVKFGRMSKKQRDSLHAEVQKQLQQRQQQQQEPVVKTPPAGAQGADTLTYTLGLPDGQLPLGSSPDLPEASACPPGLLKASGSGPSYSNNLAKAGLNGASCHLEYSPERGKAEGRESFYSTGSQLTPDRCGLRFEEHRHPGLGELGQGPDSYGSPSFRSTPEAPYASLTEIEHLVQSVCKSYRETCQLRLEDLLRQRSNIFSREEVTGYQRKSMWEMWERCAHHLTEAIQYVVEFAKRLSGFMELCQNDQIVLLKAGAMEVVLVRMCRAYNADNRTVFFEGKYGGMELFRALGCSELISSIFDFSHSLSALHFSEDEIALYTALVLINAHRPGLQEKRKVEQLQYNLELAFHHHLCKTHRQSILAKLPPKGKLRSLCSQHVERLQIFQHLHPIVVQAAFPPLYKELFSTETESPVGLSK
Chain of human Thyroid Receptor alpha (THRa1), THRA (gene 7067) (P10827 whole entry, looked up, the tested form may be a part): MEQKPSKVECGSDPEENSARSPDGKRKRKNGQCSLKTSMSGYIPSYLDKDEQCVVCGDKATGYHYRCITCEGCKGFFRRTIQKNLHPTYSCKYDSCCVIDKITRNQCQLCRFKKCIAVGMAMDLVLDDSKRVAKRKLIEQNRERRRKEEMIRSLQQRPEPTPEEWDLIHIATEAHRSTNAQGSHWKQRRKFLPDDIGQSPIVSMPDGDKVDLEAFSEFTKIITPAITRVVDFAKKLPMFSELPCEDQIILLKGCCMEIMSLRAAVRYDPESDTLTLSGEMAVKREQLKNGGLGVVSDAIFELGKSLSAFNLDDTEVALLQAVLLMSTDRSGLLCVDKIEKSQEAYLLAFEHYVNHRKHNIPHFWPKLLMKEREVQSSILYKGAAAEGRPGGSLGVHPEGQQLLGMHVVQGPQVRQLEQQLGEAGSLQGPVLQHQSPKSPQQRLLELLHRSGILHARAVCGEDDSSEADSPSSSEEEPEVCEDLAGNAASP
Chain of Nuclear receptor subfamily 1 group I member 2 (Homo sapiens) (O75469 whole entry, looked up, the tested form may be a part): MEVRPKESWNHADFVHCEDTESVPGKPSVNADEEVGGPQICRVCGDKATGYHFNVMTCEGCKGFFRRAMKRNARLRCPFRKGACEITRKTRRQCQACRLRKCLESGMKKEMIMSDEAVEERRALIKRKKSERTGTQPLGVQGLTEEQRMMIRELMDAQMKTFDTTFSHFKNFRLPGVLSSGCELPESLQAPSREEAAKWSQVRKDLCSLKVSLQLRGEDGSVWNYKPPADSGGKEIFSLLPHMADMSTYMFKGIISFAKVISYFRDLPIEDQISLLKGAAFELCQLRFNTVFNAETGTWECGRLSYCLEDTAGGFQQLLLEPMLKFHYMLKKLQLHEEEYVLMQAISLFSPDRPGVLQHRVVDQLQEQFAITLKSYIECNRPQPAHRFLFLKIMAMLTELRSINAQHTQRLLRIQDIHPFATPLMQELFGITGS
Chain of human Retinoic Acid Receptor gamma (RARg), RARG (gene 5916) (P13631 whole entry, looked up, the tested form may be a part): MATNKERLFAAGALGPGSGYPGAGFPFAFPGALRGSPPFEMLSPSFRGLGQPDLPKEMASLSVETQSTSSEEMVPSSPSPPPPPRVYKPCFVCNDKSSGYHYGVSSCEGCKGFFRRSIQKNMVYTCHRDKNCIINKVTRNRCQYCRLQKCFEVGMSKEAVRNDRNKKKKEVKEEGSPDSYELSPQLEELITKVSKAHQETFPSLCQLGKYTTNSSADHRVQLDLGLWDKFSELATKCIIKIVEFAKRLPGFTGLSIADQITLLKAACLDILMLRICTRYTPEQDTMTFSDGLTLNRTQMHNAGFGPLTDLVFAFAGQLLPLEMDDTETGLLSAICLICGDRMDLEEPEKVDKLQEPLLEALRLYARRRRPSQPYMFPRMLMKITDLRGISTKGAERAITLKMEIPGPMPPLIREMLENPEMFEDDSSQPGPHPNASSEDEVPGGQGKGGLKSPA
Chain of Peroxisome proliferator-activated receptor gamma (Homo sapiens) (P37231 whole entry, looked up): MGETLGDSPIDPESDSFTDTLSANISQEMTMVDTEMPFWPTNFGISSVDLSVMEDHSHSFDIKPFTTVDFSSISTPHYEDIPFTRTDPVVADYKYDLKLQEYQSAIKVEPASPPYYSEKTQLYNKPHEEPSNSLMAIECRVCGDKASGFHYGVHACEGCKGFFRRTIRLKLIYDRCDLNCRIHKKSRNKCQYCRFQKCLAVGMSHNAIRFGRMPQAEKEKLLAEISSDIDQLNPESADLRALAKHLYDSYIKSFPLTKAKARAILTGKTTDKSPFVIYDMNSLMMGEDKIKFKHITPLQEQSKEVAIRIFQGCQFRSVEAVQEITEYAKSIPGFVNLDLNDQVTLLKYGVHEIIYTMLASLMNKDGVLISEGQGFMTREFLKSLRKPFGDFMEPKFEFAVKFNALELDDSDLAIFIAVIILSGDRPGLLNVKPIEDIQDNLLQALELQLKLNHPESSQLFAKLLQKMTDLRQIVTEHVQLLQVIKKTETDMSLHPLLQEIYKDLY
Chain of human Peroxisome Proliferator-activated Receptor delta (PPARd), PPARD (gene 5467) (Q03181 whole entry, looked up, the tested form may be a part): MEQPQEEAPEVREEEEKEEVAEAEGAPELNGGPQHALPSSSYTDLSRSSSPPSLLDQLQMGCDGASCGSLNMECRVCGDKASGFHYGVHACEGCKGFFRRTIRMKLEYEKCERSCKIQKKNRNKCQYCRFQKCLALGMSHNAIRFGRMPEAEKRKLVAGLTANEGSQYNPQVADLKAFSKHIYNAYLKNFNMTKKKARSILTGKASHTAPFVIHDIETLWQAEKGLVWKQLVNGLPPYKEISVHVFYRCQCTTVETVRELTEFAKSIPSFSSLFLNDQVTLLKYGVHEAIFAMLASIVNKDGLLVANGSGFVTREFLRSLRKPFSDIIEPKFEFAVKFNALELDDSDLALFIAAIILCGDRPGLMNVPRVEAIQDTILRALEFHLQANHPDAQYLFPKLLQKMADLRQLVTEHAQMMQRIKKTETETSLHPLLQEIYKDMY
Chain of human RAR-related Orphan Receptor beta (RORb), RORB (gene 6096) (Q92753 whole entry, looked up, the tested form may be a part): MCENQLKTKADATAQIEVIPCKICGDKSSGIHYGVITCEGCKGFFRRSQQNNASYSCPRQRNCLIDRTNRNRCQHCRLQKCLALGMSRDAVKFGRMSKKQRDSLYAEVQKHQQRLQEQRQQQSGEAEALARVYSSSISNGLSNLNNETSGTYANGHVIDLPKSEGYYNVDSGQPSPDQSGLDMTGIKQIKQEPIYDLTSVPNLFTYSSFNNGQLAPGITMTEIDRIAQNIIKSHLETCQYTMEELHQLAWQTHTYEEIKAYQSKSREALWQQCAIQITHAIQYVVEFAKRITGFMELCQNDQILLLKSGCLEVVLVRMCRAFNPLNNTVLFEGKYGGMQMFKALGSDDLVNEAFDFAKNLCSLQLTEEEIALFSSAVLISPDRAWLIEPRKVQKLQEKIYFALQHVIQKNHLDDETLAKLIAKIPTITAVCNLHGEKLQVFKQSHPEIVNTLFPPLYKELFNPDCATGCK
Chain of Retinoic acid receptor alpha (Homo sapiens) (P10276 whole entry, looked up, the tested form may be a part): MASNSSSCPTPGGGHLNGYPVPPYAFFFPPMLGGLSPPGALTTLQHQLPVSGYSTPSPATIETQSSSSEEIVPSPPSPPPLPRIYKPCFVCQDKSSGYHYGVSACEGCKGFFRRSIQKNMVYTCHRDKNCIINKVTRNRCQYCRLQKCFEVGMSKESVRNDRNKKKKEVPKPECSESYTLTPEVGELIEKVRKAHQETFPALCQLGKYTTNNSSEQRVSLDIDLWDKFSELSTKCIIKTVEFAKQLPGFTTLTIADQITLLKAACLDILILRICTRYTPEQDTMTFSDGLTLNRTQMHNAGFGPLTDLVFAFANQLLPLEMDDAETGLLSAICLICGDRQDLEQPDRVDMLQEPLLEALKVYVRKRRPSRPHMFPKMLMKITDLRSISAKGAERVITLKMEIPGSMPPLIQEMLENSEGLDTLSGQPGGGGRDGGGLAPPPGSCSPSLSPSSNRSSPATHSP

CC1=C2C[C@H]3[C@@H](CC=C4C[C@@H](O)CC[C@@]43C)[C@@H]2CC[C@]12O[C@@H]1C[C@H](C)CN[C@H]1[C@H]2C
inactive: [1] | [2] | [3] | [4] | [5] | [6] | [7] | [8] | [9] | [11]
active: [10] 2.82 µM

ClC1=C(Cl)[C@]2(Cl)[C@@H]3[C@@H]4C[C@@H]([C@H]5O[C@@H]45)[C@@H]3[C@@]1(Cl)C2(Cl)Cl
active: [5] 0.855 µM | [6] 14.5 µM | [14] 2.84 µM | [7] 2.12 µM | [16] 24.4 µM
not listed: [11] | [17] | [18] | [19]
inactive: all other assays above

CN(C)c1nc(=O)n(C2CCCCC2)c(=O)n1C
inactive: [1] | [2] | [4] | [6] | [13] | [16] | [8] | [9] | [10] | [11]

CC(c1ccc(O)cc1)(c1ccc(O)cc1)c1ccc(O)cc1
active: [1] 29.8 µM | [2] 31.4 µM | [6] 28 µM | [14] 2.93 µM | [9] 6.69 µM | [10] 31.1 µM | [11] 18.9 µM
inactive: [3] | [4] | [13] | [17] | [8]

C[C@]12CCC(=O)C=C1CC[C@@H]1[C@@H]2CC[C@@]2(C)[C@H]1CC[C@]2(C)O
active: [6] 28.8 µM
not listed: [5] | [12] | [17]
inactive: all other assays above

CCC(C)(CC)c1cc(NC(=O)c2c(OC)cccc2OC)on1
active: [14] 0.692 µM
not listed: [5] | [7] | [12] | [15] | [17] | [19]
inactive: all other assays above
